The sequences below were run against KIAA1217 (assay: pooled miR-30 sensor sort-seq; sequence = guide strand). Conditions: shRNA.
Also: reference of the scale not given here.

| Sequence | sensor-assay potency score (higher = more potent) |
| --- | --- |
| TTTTTGTCTCTCTTGCTCCACT | -0.52 |
| TACACTTTGAGGAGTGATCTGT | 0.221 |
| TTTCCCATTATAGTGATCCAGA | -1.06 |

Each sequence was assayed against KIAA1279 in the same assay as above. Conditions: shRNA.

| Sequence | sensor-assay potency score (higher = more potent) |
| --- | --- |
| TAAAGCTCTAAGTTCAGACTGT | 0.562 |
| TAGTACTTCAGTGCTGACTTAT | -0.671 |
| TTCAATATTGCACATTTCCTTT | -0.873 |
| TAGGTTATGAGTATAAACCTTT | -0.128 |
| TTCTTTGATGATAAAGCTCTGG | -0.681 |
| TTTTTGATCTCTCTTGTTCAGT | -0.606 |
| TTAATAGGAAACAAGCATCTAA | 0.679 |
| TAGCTCAACTTCTATTTCCTGG | 0.213 |
| TAGCTTATTGATGTAAAACTGT | -0.47 |
| TTGAGCTAGGTAATATAGGTTA | -0.261 |
| TATACTGATTATATAGTGCTTC | 0.382 |

The sequences below were run against KIAA2018 in the same assay as above. Conditions: shRNA.

| Sequence | sensor-assay potency score (higher = more potent) |
| --- | --- |
| TATCTGATGAATCTTGCTCAAC | -1.15 |
| TCTGCTTCCAACATCCTGCTGT | 0.86 |
| TTTCTGTACAGAAACATTGGGG | -0.202 |
| TAAACTTCCACTGTTTACCTTC | 0.292 |
| TTGACTAATTCGAAAAGCCTGG | -0.327 |
| TAGATTATAAGTACTAGCTAGT | 0.0786 |
| TAGATTTCGATACAGACTCAGG | -1.04 |
| TTTGTGTTGAGTTAGACGCTGA | 0.486 |
| TTGAGCTGGAACATGCTGCTGC | 0.733 |
| TTTCTGCATCTGAACTTCCTGT | -0.663 |
| TTGTTGTAGATGACAAACCAGG | -1.34 |
| TTGCTGGTCACATCTTCTCTTG | -1.17 |

What follows are sequences tested against KIF21A in the same assay as above. Conditions: shRNA.

| Sequence | sensor-assay potency score (higher = more potent) |
| --- | --- |
| TTTCATTTCCATCACATCCTGC | 0.0152 |
| TTGCTGACTAGCTCTGTCCTGA | 0.278 |
| TTCAACTGAGCAATCTCTCTGT | 0.68 |
| TTGATTTGCTGACTAGCTCTGT | 0.32 |
| TTGAGCTGCTTGAAGTCTCTGC | 0.624 |
| TTTTATATAACTATGAATCATA | -0.753 |
| TTGAATGTAGATCTGCTCTTGC | 0.95 |
| TATACATTGAATGTAGATCTGC | -0.0184 |
| TTGCAGAACAAGCATCTCCAAG | -1.19 |
| TTCTAGTTCATCAATCAGCTTT | -0.0186 |
| TAGTAGTCTTGTTAGCTTGGAA | -0.0525 |
| TTGTTTGAGTCGACCTTCCAGT | -0.666 |
